# Abeta yeast res = qHTS for compounds that reverse cellular toxicity of Amyloid beta (A-beta) peptide in yeast: Primary Screen; yeast expressing A-beta42, growth rescue, OD600, 48 h; response scale: 0% DMSO, 100% iron-clioquinol control; Potency, µM (highest dose often 46.1 µM), actives largely listed as activators; hit rate 0.063% among 410,000; AID 1347071, 2019; also: nearly all actives have a fitted effect of over 55% in size
#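 Yeast A-beta toxicity model in growth medium with pinned compounds, 48 h at 30 C; growth read as absorbance at 600 nm. Normalized to FeCl3/clioquinol equimolar mix (positive) and DMSO (negative).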
# TDP-43 yeast inh = qHTS of TDP-43 Inhibitors; hit rate 1.8% among 410,000; Potency, µM (doses to about 46.1 µM), actives largely listed as activators; TDP-43 expressing yeast growth rescue, BacTiter-Glo, 24 h; AID 652104, 2013; also: nearly all actives have a fitted effect of over 50% in size
#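 Luminescence from BacTiter-Glo reports growth of TDP-43-expressing yeast after 24 hr at 30 deg C with compound. Cells were raffinose-pregrown to mid-log, then seeded in galactose medium at OD600=0.02.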
# aSyn yeast inh = qHTS of alpha-syn Inhibitors; Yeast expressing alpha-synuclein, growth rescue, BacTiter-Glo, 24 h; Potency, µM (series often up to 46.1 µM), hits mostly activators; hit rate 0.14% among 370,000; also: nearly all actives have a fitted effect of over 65% in size
#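 Galactose-induced alpha-syn yeast (OD600=0.02, raffinose-pregrown) + pinned cpd, 24 hr, 30 deg C; growth by BacTiter-Glo luminescence. Growth restoration scores as activation.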
# FUS suppressor = qHTS for Suppressors of FUS Proteinopathy: Primary screen using FUS-linked yeast assay; S. cerevisiae FUS-expressing, growth rescue, OD600, 24 h; Potency, µM (titrated, usually from 76.6 µM), most hits filed as activators; hit rate 0.24% among 390,000; AID 1347120, 2019; also: nearly all actives have a fitted effect of over 55% in size
#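 Compound concentration series was pinned onto galactose-induced FUS-expressing yeast seeded at OD 0.005. Plates sat 24hr at 30C; absorbance at 600 nm gave growth. DMSO served as background control.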
# A number is an active result; 0 = inactive; ? = inconclusive; - = not tested or not shown; [ ] = dose if it differs, or a comment. Sampled rows, rich in hits. Any-hit rate of the full collection: about 2.1%. Calls follow the shape of the dose curve; as a rule, active = well fitted curve in the direction sought with a large enough effect; inconclusive = small, poorly fitted or top-dose-only effect, or another doubt; inactive = no such curve, though single readings can be large; an effect the other way counts as inactive or inconclusive.
SMILES,Abeta yeast res,TDP-43 yeast inh,aSyn yeast inh,FUS suppressor
Cc1cccc(NC(=O)Nc2ccc(S(=O)(=O)Nc3onc(C)c3C)cc2)c1,0,0,0,0
Cc1ccc2nc3ccc(N4CCN(C)CC4)nn3c(=O)c2c1,0,0,0,-
O=C1CCCc2c1sc1nc3n(c(=O)c21)CCCCC3,0,0,0,0
O=S(=O)(Nc1ccc2nc(-c3ccc(F)cc3)oc2c1)c1ccccc1,?,35µM,-,0
COc1ccc(N2CCN(C(=O)CSc3c4c(nc5ccc(Cl)cc35)CCCC4)CC2)cc1,0,32µM,-,?
O=[N+]([O-])c1cccnc1Sc1ccc(Br)cc1,0,13µM,0,0
O=C(O)c1ccccc1NC(=O)N1c2ccccc2Sc2ccccc21,0,20µM,-,0
COc1ccc(C(=O)/C=C/Nc2cc(C)on2)c(OC)c1,0,?,12.6µM,0
Cc1ccc(NC(=O)N2CC3CCCN3c3ccccc32)cc1C (configuration not stated),0,20µM,-,0
Cc1cc(=O)oc2cc(O)cc(O)c12,0,0,0,0
Clc1ccc(Sc2cc(Cl)c(-c3ccccc3)nn2)cc1,0,7.9µM,0,0
O=S(=O)(Nc1ccccc1)c1ccc(-c2cnc(C3CC3)o2)cc1,0,35.5µM,0,0
Cc1ccc(S(=O)(=O)Nc2ccc(SC(F)F)cc2)c(C)c1,0,0,18µM,-
CCC(C)C(=O)Nc1nc(C)c(-c2csc(Nc3ccc(Cl)cc3)n2)s1 (configuration not stated),0,0,0,?
CCC(C)(C)NC(=O)CN(C(=O)CNS(=O)(=O)c1ccccc1)c1ccc2c(c1)OCCO2,0,0,0,0
Cc1ccc(CNC(=O)c2ccc(N3CCC4(CC3)CC(c3ccccc3)=NO4)c(NC(=O)c3ccco3)c2)cc1,0,0,0,18µM
CC(=O)c1cccc(S(=O)(=O)Nc2c(C)nn(C)c2C)c1,0,0,0,0
O=C(NCc1ccncc1)c1ccc(-c2ccc(F)c(F)c2)c2ccoc12,0,0,0,0
CCOc1ccc(-c2nnc(-c3ccncc3)o2)cc1,0,?,0,0
COc1ccc(-c2nc(NC(=O)c3ccco3)sc2C)cc1,0,0,0,0
CCOC(=O)c1ccc(NC(=O)C2CCN(S(=O)(=O)c3ccccc3)CC2)cc1,0,0,0,0
COc1ccccc1CN1CCNC(=O)C1CC(=O)NCc1c(C)n[nH]c1C (configuration not stated),0,0,0,0
O=c1onc(-c2ccccc2)n1-c1cc(Cl)cc(Cl)c1,0,0,0,0
COc1ccc(C=CC(=O)c2ccc(OC)c(OC)c2O)cc1OC,0,12.6µM,?,0
CCN1C(=O)[C@H]2[C@@H](c3ccc(-c4ccc5c(c4)OCO5)cc3)N[C@@](Cc3ccccc3)(C(=O)OC)[C@H]2C1=O,0,0,0,0
SMILES,Abeta yeast res,TDP-43 yeast inh,aSyn yeast inh,FUS suppressor
CN(Cc1cccs1)c1ncnc2sccc12,0,13µM,0,0
O=C(O)CN1C(=O)/C(=C/c2cccc(Cl)c2)Oc2ccccc21,0,0,0,0
NNC(=O)c1cc(-c2cccs2)nc2ccccc12,0,0,0,0
NS(=O)(=O)c1ccc(CCNC(=O)CSc2nc3ccsc3c(=O)n2CC2CCC(C(=O)O)CC2)cc1 (configuration not stated),0,0,0,0
c1c[nH]c(CN2CCN(Cc3ncc[nH]3)CC2)n1,0,4µM,0,-
CCOC(=O)c1cnc2c(N=Nc3ccccc3)c(N)nn2c1N,0,?,0,0
COC(=O)[C@@]12C[C@@H](CC(=O)NCc3ccc(OC)c(OC)c3)C(=O)N(Cc3ccc4c(c3)OCO4)C1=CCC(C)(C)C2,0,0,0,13µM
O=C(c1ccc([N+](=O)[O-])o1)N1CCCCCC1,0,?,0[1.84 µM],0
Cc1cccc(-c2nnc(-c3ccc(N)cc3)o2)c1,0,8.9µM,0,0
Cc1cccc(NC(=O)Cn2cc(C=O)c3ccccc32)c1,0,0,0,0
O=C(COc1ccccc1C(=O)Nc1ccccc1)Nc1ccccc1-c1ccccc1,-,-,0,-
Cc1ccc(CN2C(=O)c3ccccc3Sc3ccc(C(=O)NCc4ccco4)cc32)cc1,0,0,-,10µM
CCOC(=O)c1cnc2c(C(F)(F)F)cccc2c1N1CCOCC1,0[9.22 µM],0,0,0
CC(C)C(c1nnnn1C1CCCC1)N1CCCc2ccccc21 (configuration not stated),0,16µM,0,0
CC(NC(=O)c1ccncc1)C(C)(C)C (configuration not stated),0,0,0,0
CCc1ccc(OCC(=O)NNC(=S)NC(=O)C2CCCCC2)c(Br)c1,7.9µM,18µM,7.1µM,0
COc1ccc(CC(=O)NO)cc1,-,-,0,-
O=C(CNc1ccc(Br)cc1)c1ccccc1,0,0,0,0
COc1ccc(C(=O)NC(C(=O)N2CCN(c3ccccc3O)CC2)C(C)C)cc1 (configuration not stated),0,0,0,0
CCc1nc(Nc2ccccc2)c2oc3ccccc3c2n1,0,11µM,-,0
Cc1ccc(C(=O)Nc2cccnc2Oc2ccc(Cl)cc2)cc1,0,0,0,0
CCOc1ccc(NC(=O)CSc2nc3nc(C)c(Cc4ccccc4)c(C)n3n2)cc1,0,25µM,-,0
NC(=NC(=O)c1ccc(Cl)cc1)N1N=CCC1c1ccccc1 (configuration not stated),0,?,0,0
Fc1ccccc1NC(=S)NCCc1cccc(Cl)c1,22µM,?,0,0
O=C(CCC(=O)N1CCN(c2ccccc2F)CC1)N1CCN(c2ccc(F)cc2)CC1,0,?,0,0
SMILES,Abeta yeast res,TDP-43 yeast inh,aSyn yeast inh,FUS suppressor
O=C(Nc1ccc2ccccc2c1)c1ccc(Br)o1,0,20µM,0,0
COc1ccc(NC(=O)C2Cc3c(-c4ccc(Cl)cc4)ccnc3O2)cc1OC (configuration not stated),0,35µM,0,0
O=C(NCCc1ccccc1)c1nc2ncccn2n1,0,0,0,0
Cc1ccc(S(=O)(=O)N2CCN(C(=O)c3ccc4c(c3)OCO4)CC2)cc1,0,0,0,0
O=C1OC(Nc2ccc(Br)cc2F)c2ccccc21 (configuration not stated),0,0,0,0
COc1cccc(COc2cc3ccccc3nc2C)c1,0,?,0,0
CCCCOc1cccc(C2(C(=O)O)CCCC2)c1,0[9.22 µM],20µM,0,0
Oc1ccc(-c2csc(Nc3ccccn3)n2)c(O)c1,0,20µM,0,0
CN(C)c1ccc(C(O)c2cc3ccccc3s2)cc1 (configuration not stated),?,0,14µM,0
CCCCN1C(=O)C(CC(=O)NCCCCc2ccccc2)CC(C(=O)N2CCOCC2)=C1C (configuration not stated),0,0,20µM,0
